This note sets out measurements from PubChem BioAssay.

Experiment [1] in a line: signal quenchers or enhancers, Cy5 substrate/SSB – biochemical, NIH Clinical Collection, E. coli SSB, artefact control for HCV NS3 helicase inhibitor project (AID 743268). Particulars: Cy5-oligo bound E. coli SSB, fluorescence interference.
The subject of experiment [2] is Hepatitis C virus NS3 helicase. In words: blockers of NS3h binding to DNA – biochemical, fluorescence polarization, NIH Clinical Collection, primary screen (AID 743270). Particulars: NS3 helicase binding to Cy5-dT15 DNA, stronger effect = higher value, concentration not given here. (In general: In fluorescence polarisation assays a small probe gives low polarisation when free and higher when bound to something large.)

Experiment [3] concerns the target Single-stranded DNA-binding protein (Escherichia coli (strain K12)) (UniProt P0AGE0). Description: SSB-ssDNA binding inhibitors – biochemical, fluorescence polarization, NIH Clinical Collection, counter-screen for HCV NS3 helicase inhibitor project (AID 743271; in the data active = inhibition above about 28%). Particulars: E. coli SSB-DNA binding, stronger effect = higher value, concentration not given here.
Experiment [4] is described as follows: compounds distorting NS3 helicase fluorescence signal – biochemical, NIH Clinical Collection, artefact control for HCV NS3 helicase inhibitor project (AID 743272).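 Also: HCV NS3 helicase with a Cy5 labelled single stranded DNA probe.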 Particulars: fluorescence interference counterscreen, HCV NS3 helicase assay; stronger effect = lower value. (In general: The purpose of a counterscreen is to sort out artefacts and off-target activity.)
Experiment [5] in a line: modulation of C. elegans fzo-1 (AID 1259413).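 Also: fzo-1 mutant C. elegans worms in liquid wells.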 Particulars: C. elegans fzo-1 modulator screen, mean read-out; stronger effect = higher value.
Experiment [6] has as its target Mitogen-activated protein kinase 7 (Homo sapiens) (UniProt Q13164). In words: Gal4-ERK5 driven luciferase induction – cell-based, HTS, primary screen (AID 1508626;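 active = luciferase signal above three times the same-plate solvent-only control wells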;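 also: luciferase driven by Gal4-ERK5 fusion binding five Gal4 sites before minimal TATA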). The following applies: HeLa Gal4-ERK5 transactivation, 18 h, at 5 µM, stronger effect = higher value.
Experiment [7] deals with R275C/beta1. Description: BK channel mutant inhibitors and activators – cell-based, U2OS BacMam, thallium flux, beta subunits, selectivity assay, profiling panel (AID 1259406;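 active = thallium flux through the channel raised or lowered by more than 3 SD from vehicle-only wells, actives on both sides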;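 also: initial slope of Thallos dye fluorescence rise after thallium is added; log ratio against the mean of 0.3% DMSO vehicle wells on the same plate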). Particulars: U2OS BacMam BK variants, at 30 µM.
Experiment [8] concerns R275C/beta2Delta. The experiment is described as above. The following applies: U2OS BacMam BK variants, at 30 µM.
The subject of experiment [9] is R275C/beta4. Described as above. Particulars: U2OS BacMam BK variants, at 30 µM.
The subject of experiment [10] is R275C/Slo1WT/beta2. The experiment is described as above. Particulars: U2OS BacMam BK variants, at 30 µM.
Experiment [11] in a line: blockers of polyQ-driven CASP3 activation – cell-based (AID 1583). Particulars: polyglutamine-induced caspase-3 activation, cell assay; stronger effect = higher value;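 tested at 10 µM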.
Experiment [12] in a line: yeast 75Q aggregation reduction – 75Q-TubU reporter (AID 1593). Particulars: Yeast 75Q polyglutamine aggregation reporter.
Experiment [13] in a line: restoration of touch response, mutant HTT neurons – whole organism, C. elegans mechanosensory neurons, N-terminal huntingtin (AID 1599). The following applies: C. elegans polyQ-huntingtin mechanosensory neurons, stronger effect = higher value.
Experiment [14] can be described thus: blockers of cytochrome c efflux from mitochondria – biochemical, purified mitochondria (AID 1603).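 Also: mouse liver mitochondria challenged with calcium chloride; signal normalized to the plate average as 100%.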 Particulars: stronger effect = lower value.
A short description of experiment [15]: polyglutamine aggregate formation blockers (AID 1604). Particulars: polyglutamine-induced protein aggregation inhibition assay; stronger effect = higher value; tested at 2.5 µM.
Experiment [16] can be described thus: glutamate transport activators, MN-1 cells, MN-1 cell line (AID 1612).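 Also: tested at 1 µM final; 0% = mean of DMSO vehicle wells on each plate; positive means more glutamate uptake than control and negative means less.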 Particulars: MN-1 motor neuron cells, stronger effect = higher value.
A short description of experiment [17]: 75Q-TubH aggregate inhibition, S. cerevisiae, yeast (AID 1616). Particulars: S. cerevisiae 75Q-TubH polyglutamine aggregation suppression; stronger effect = higher value.
Experiment [18] is described as follows: compounds altering viability of human ES cells (AID 493140).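 Also: cells exposed to compounds for four days before counting.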 Particulars: human embryonic stem cell survival screen; stronger effect = higher value.
Experiment [19] can be described thus: galactose survival enhancers in mitochondrial complex I cybrids – cell-based, galactose medium, ATP luminescence, primary screen (AID 1645843;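 active = z-score of at least 1.8 in each of two replicates, scored against plate mean and spread of sample wells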;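 also: positive z means more ATP and so rescue of galactose-driven cybrid death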). Particulars: complex I mutant cybrid cells, 72 h, stronger effect = higher value.
A short description of experiment [20]: growth inhibition, single agents and combos, ICB984, cell-based, cisplatin or BGB combos, synergistic combos for chromothripsis tumors (AID 1671451).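 Also: cells exposed for 96 hours before readout; 0% = vehicle DMSO and 100% = killing by high DMSO.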 The following applies: ICB984 medulloblastoma cells, drug combinations, stronger effect = higher value.

Values joined by “and” are separate entries in the source; they are usually repeats but may differ in a detail not shown here. Identical values can stand only once. For some of these results: Results with a measured potency or affinity are listed apart. Active and inactive are the calls of the source. Unless noted, no rule for the calls is given here.

Chain of Mitogen-activated protein kinase 7 (Homo sapiens) (Q13164 whole entry, looked up, the tested form may be a part): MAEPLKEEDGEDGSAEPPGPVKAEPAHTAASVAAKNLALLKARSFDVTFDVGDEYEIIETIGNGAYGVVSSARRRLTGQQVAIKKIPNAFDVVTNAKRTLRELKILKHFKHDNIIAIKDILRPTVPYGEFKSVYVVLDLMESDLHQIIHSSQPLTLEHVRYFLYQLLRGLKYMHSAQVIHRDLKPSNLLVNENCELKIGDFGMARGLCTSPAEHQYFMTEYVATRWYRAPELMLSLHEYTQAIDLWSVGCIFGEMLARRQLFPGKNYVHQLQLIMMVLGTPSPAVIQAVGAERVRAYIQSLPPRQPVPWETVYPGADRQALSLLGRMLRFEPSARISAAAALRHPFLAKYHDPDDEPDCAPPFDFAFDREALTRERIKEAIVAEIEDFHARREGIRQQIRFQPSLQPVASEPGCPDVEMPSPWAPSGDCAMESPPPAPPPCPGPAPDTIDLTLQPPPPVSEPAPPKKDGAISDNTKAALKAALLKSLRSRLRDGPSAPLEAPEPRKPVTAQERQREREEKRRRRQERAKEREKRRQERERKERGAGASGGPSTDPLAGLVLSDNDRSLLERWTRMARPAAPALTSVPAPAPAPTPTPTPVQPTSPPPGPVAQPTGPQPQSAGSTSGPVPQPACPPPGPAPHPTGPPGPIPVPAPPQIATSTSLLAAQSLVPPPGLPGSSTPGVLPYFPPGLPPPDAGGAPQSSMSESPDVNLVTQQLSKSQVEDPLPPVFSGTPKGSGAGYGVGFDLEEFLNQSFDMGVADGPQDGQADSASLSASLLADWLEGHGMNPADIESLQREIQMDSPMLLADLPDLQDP

Turning to `CN(C)CCc1c[nH]c2ccc(C[C@H]3COC(=O)N3)cc12`, the fluorescence ratio in experiment [1] was 1.02 (inactive); in experiment [4], 1 (inactive). Further, the figures for the inhibition in experiment [2] and in [3] were -2.84% (inactive) and -4.33% (inactive), respectively. The mean signal in [5] was 245 (inactive). The luciferase signal in experiment [6] is 32 AU (inactive). The log fold change Tl+ flux was 0.0275 (inactive) in [7], -0.0113 (inactive) in experiment [8], 0.00246 (inactive) in [9] and 0.0342 (inactive) in experiment [10].

Turning to `COC(=O)Nc1nc2ccc(C(=O)c3ccccc3)cc2[nH]1`, the inhibition was -5.42% in experiment [11], -15.9% (inactive) in [2] and -8.87% (inactive) in experiment [3]. For the same molecule, in [12], the score was 0.63. Further, in experiment [13], the rescue above control is -9.11. Moreover, in [14], the cytochrome c release ratio was found to be 0.9. In addition, the inhibition of aggregation in experiment [15] turned out to be 83.3%. In experiment [16], the glutamate uptake change is -29.4%. In addition, the aggregation suppression score in [17] is 0.598. In [18], the survival was 1 (inactive). In addition, the fluorescence ratio in experiment [1] is 1.04 (inactive); in experiment [4], 0.98 (inactive). Besides, the mean signal in experiment [5] was 274 (inactive). For the same molecule, the luciferase signal in experiment [6] was 28 AU (inactive). Moreover, in [19], the z-score is 0.145 (inactive) and 0.665 (inactive) and -1.08 (inactive). Besides, the log fold change Tl+ flux is 0.00663 (inactive) in experiment [7], -0.00163 (inactive) in experiment [8], -0.0663 (inactive) in [9] and 0.008 (inactive) in [10].

In the case of `CCCCCCNC(=O)n1cc(F)c(=O)[nH]c1=O`, the fluorescence ratio was 1.03 (inactive) in experiment [1] and 0.97 (inactive) in experiment [4]. Further, the inhibition was 0.4% (inactive) in [2]; 1.44% (inactive) in experiment [3]; -17.4% and -9.29% in experiment [20] (BGB IC20 combo, at 0.005 µM); -22.5% and -2.82% in experiment [20] (BGB IC40 combo, at 0.005 µM); -29.3% and 7.79% in [20] (BGB IC40 combo, at 0.05 µM); -42.7% (inactive) and -3.92% (inactive) in experiment [20] (at 0.5 µM). Besides, the inhibition in experiment [20] (cisplatin combo, at 0.05 µM) is -33.9% and 7.79%; in experiment [20] (cisplatin combo, at 0.5 µM) it was -50% and -4.83%; in [20] (cisplatin combo, at 5 µM), -43.5% and -25.3%; in experiment [20] (measured here: 5 uM single agent, at 5 µM), -14.5% and -8.95%. Also, the mean signal in experiment [5] was 292 (inactive). Besides, the luciferase signal in experiment [6] was 32 AU (inactive). The z-score in experiment [19] is 1.85 (inactive). The log fold change Tl+ flux in experiment [7] was 0.00244 (inactive); in experiment [8] it was -0.0282 (inactive); in [9], -0.000915 (inactive); in experiment [10] it was -0.00804 (inactive).

As for `COc1cc2nc(N(C)CCCNC(=O)C3CCCO3)nc(N)c2cc1OC` (configuration not stated), in experiment [18], the survival is 6.42 (inactive). Moreover, the fluorescence ratio in experiment [1] was 1.04 (inactive); in experiment [4], 1.02 (inactive). The inhibition in [2] is -1.98% (inactive); in [3], -3.95% (inactive). For the same molecule, in [5], the mean signal was 257 (inactive). For the same molecule, in [6], the luciferase signal is 28 AU (inactive). In experiment [19], the z-score was -0.01 (inactive) and 0.43 (inactive). In addition, the log fold change Tl+ flux in experiment [7] was 0.0106 (inactive); in experiment [8], -0.00473 (inactive); in [9] it was -0.0149 (inactive); in [10], 0.00335 (inactive).

Regarding `Cc1ncc([N+](=O)[O-])n1CC(C)O` (configuration not stated), the fluorescence ratio is 1.05 (inactive) in experiment [1] and 1 (inactive) in experiment [4]. Also, the values for the inhibition in experiment [2] and in experiment [3] were 5.15% (inactive) and 6.83% (inactive), respectively. The mean signal in [5] is 281 (inactive). Besides, the luciferase signal in experiment [6] was 40 AU (inactive). Besides, in experiment [19], the z-score is 0.59 (inactive) and 0.27 (inactive). In addition, the log fold change Tl+ flux is 0.00616 (inactive) in experiment [7], -0.0048 (inactive) in experiment [8], -0.0387 (inactive) in [9] and 0.0129 (inactive) in experiment [10].

Consider `CN1CCCC(n2nc(Cc3ccc(Cl)cc3)c3ccccc3c2=O)CC1` (configuration not stated), for which the fluorescence ratio in experiment [1] was 1.03 (inactive); in [4] it was 0.97 (inactive). Also, the inhibition in experiment [2] was -6.73% (inactive); in experiment [3] it was 0.67% (inactive). Further, in experiment [5], the mean signal was 269 (inactive). Moreover, in experiment [6], the luciferase signal was 88 AU (inactive). In addition, the z-score in experiment [19] is -0.51 (inactive). In addition, the log fold change Tl+ flux in [7] is 0.101 (active); in experiment [8], -0.0285 (inactive); in experiment [9], 0.0595 (inactive); in [10], 0.0667 (inactive).

As a reminder, the inhibition is the relative decrease from the control value, in per cent.
